# PubChem BioAssay
# Active and inactive are the calls of the source. Unless noted, how the calls were made is not given here.
# Columns and labels:
# [1] = compound effects on lung adenocarcinoma cell viability – A549, calcein-AM fluorescence, 48 h, basal, profiling panel (AID 1162); settings: higher = more signal; further: test concentration not given here
# [2] = compound effects on differentiated 3T3-L1 adipocyte viability – cell-based, 3T3-L1 adipocytes, calcein-AM fluorescence, 48 h, basal, profiling panel (AID 1163); settings: 3T3-L1 adipocytes viability, higher = more signal; further: test concentration not given here
# [3] = compound effects on hepatocellular carcinoma cell viability – HepG2, calcein-AM fluorescence, 48 h, basal, profiling panel (AID 1164); settings: higher = more signal; further: test concentration not given here
# [4] = compound effects on multiple myeloma cell viability – MM1S, calcein-AM fluorescence, 48 h, basal, profiling panel (AID 1165); settings: higher = more signal;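 further: viability of MM1S multiple myeloma cells under basal unstimulated conditions; test concentration not given here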
# [5] = calcein-AM signal in unstimulated myeloma cells – cell-based, calcein-AM fluorescence, 48 h, PK04 Diversity Set, profiling panel (AID 1166); settings: RPMI8226 myeloma viability, higher = more signal;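 further: cells grown under basal conditions without added stimulus; test concentration not given here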
# [6] = JC-1 mitochondrial signal, unstimulated HepG2 cells – cell-based, JC-1 fluorescence, 24 h, 100 nL compound, profiling panel (AID 1167); settings: HepG2 mitochondrial potential, higher = more signal; further: test concentration not given here
# [7] = JC-1 mitochondrial signal, unstimulated adipocytes – cell-based, JC-1 fluorescence, 3T3-L1 adipocytes, 24 h, 100 nL compound, profiling panel (AID 1168); settings: JC-1 mitochondrial fluorescence, higher = more signal, called active from +8 up or from −8 down; further: test concentration not given here
# [8] = JC-1 mitochondrial signal, unstimulated myeloma cells – cell-based, JC-1 fluorescence, RPMI8226, 24 h, 100 nL compound, profiling panel (AID 1169); settings: JC-1 mitochondrial potential fluorescence, higher = more signal; further: test concentration not given here
# [9] = JC-1 mitochondrial signal, unstimulated MM1S myeloma – cell-based, JC-1 fluorescence, 24 h, 100 nL compound, profiling panel (AID 1170); settings: MM1S mitochondrial potential, higher = more signal; further: test concentration not given here
# [10] = resazurin metabolic signal in A549 cells – cell-based, resazurin fluorescence, 24 h, PK04 Diversity Set, profiling panel (AID 1171); settings: A549 viability, higher = more signal, called active from +8 up or from −8 down; further: test concentration not given here
# [11] = resazurin metabolic signal in HepG2 cells – cell-based, resazurin fluorescence, 24 h, PK04 Diversity Set, profiling panel (AID 1172); settings: HepG2 viability, higher = more signal; further: test concentration not given here
# [12] = budding yeast growth changes without added modifier – OD600, strain BY4716, 24 h, basal condition, primary screen (AID 1173); settings: S. cerevisiae BY4716 growth, OD600, 24 h; higher = more signal, called active from +8 up or from −8 down
# [13] = viability profiling in MM1S myeloma cells – cell-based, resazurin fluorescence, basal, 24 h, PK04 Diversity Set, profiling panel (AID 1174); settings: higher = more signal, called active from +8 up or from −8 down; further: test concentration not given here
# [14] = biological target: Dihydroorotate dehydrogenase (quinone), mitochondrial (Plasmodium falciparum (isolate 3D7)) (UniProt Q08210); assay: inhibition of P. falciparum DHODH – biochemical, C-terminal His tag, absorbance 600 nm, primary screen (AID 1175); settings: PfDHODH enzyme, DCIP absorbance 600 nm; higher = more signal, called active from +8 up or from −8 down;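 further: recombinant parasite enzyme with a five histidine tag at its C terminus; test concentration not given here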
# Dihydroorotate dehydrogenase (quinone), mitochondrial (Plasmodium falciparum (isolate 3D7)), sequence (Q08210 whole entry, looked up): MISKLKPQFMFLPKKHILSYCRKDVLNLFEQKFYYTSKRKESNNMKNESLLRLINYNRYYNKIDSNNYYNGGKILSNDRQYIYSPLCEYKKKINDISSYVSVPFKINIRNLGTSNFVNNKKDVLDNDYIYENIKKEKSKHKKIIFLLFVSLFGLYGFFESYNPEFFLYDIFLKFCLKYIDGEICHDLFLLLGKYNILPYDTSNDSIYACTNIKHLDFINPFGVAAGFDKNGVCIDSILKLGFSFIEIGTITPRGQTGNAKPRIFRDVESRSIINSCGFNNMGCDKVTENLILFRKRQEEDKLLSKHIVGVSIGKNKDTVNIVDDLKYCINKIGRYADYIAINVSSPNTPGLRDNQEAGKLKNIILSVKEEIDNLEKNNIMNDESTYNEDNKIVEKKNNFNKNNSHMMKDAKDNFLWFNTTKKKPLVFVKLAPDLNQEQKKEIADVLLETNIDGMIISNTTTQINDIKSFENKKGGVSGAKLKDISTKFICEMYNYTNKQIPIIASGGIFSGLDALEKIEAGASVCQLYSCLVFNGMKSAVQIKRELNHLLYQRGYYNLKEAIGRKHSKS
# [15] = inhibition of PAO1 biofilm formation – strain PAO1, LB-PBS medium, absorbance 600 nm, primary screen (AID 1176); further: test concentration not given here; settings: P. aeruginosa PAO1 growth/biofilm, A600, 12 h; higher = more signal
# [16] = growth modulation of vineyard yeast isolate – strain RM11-1a, OD600, basal, 24 h, primary screen (AID 1177);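 further: cultures grown under basal conditions with no added stressor; test concentration not given here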; settings: S. cerevisiae RM11-1a growth, OD600, 24 h; higher = more signal, called active from +8 up or from −8 down
# [17] = growth of efflux-deficient E. coli DRC39 – strain DRC39, OD650, 24 h, E. coli filamentation inducers, primary screen (AID 1178);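 further: growth measured as culture turbidity by optical density at 650 nm; test concentration not given here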; settings: E. coli DRC39 acrAB, higher = more signal, called active from +8 up or from −8 down
# [18] = growth of efflux-deficient E. coli DRC39 – strain DRC39, OD650, 48 h, E. coli filamentation inducers, primary screen (AID 1179);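 further: screen aims at cell division blockers that make cells filament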; settings: E. coli DRC39 delta-acrAB growth, higher = more signal, called active from +8 up or from −8 down
# [19] = viability profiling in RPMI8226 myeloma cells – cell-based, resazurin fluorescence, basal, 24 h, PK04 Diversity Set, profiling panel (AID 1180); settings: higher = more signal;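 further: RPMI8826 multiple myeloma cell line at 5000 cells per well; test concentration not given here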
# [20] = biological target: E3 ubiquitin-protein ligase XIAP (Homo sapiens) (UniProt P98170); assay: small molecules binding XIAP protein – biophysical, small-molecule microarray, fluorescence 635 nm, primary screen (AID 1181); settings: higher = more signal;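 further: score merges 667 nm emission and signal to noise over triplicate slides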
# E3 ubiquitin-protein ligase XIAP (Homo sapiens), sequence (P98170 whole entry, looked up): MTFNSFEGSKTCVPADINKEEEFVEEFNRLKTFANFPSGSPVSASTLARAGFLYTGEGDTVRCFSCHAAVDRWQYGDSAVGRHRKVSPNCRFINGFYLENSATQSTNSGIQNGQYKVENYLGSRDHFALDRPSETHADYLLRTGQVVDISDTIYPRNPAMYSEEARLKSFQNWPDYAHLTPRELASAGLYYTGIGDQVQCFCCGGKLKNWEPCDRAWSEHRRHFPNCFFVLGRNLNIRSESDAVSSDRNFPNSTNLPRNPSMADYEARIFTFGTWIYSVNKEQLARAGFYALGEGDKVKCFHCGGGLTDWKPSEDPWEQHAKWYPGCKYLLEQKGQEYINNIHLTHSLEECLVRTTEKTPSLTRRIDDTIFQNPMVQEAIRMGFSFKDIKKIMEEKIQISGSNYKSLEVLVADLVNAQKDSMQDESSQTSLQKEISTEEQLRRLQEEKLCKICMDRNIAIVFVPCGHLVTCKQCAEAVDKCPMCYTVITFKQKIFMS
SMILES,z-score [1],z-score [2],z-score [3],z-score [4],z-score [5],z-score [6],z-score [7],z-score [8],z-score [9],z-score [10],z-score [11],z-score [12],z-score [13],composite z-score [14],z-score [15],z-score [16],z-score [17],z-score [18],z-score [19],composite z-score [20]
CCOC(=O)C[C@H]1[C@H](OC(=O)c2ccccc2-c2ccccc2)[C@@H](NC(=O)CC(C)C)c2cc(OCCCO)ccc2N1C(=O)c1ccccc1,0.682,1.32,-0.177,-0.271,0.107,2.01,0.197 (inactive),-0.986,-0.0327,1.65 (inactive),0.928,-1.04 (inactive),0.351 (inactive),-0.6 (inactive),0.13 (inactive),-0.71 (inactive),1.51 (inactive),0.973 (inactive),-0.503,0.0412
CCOC(=O)C[C@H]1[C@H](OC(=O)c2cc3ccccc3oc2=O)[C@@H](NC(=O)c2ccc(-c3ccccc3)cc2)c2cc(OCCCO)ccc2N1C(=O)Cc1ccc(OC)cc1,-0.382,1,0.0719,0.17,-0.84,-0.0623,-1.08 (inactive),-0.97,-0.0508,0.0573 (inactive),0.288,0.0392 (inactive),-0.346 (inactive),-0.487 (inactive),0.285 (inactive),-0.0775 (inactive),-0.225 (inactive),-0.618 (inactive),-0.0232,-0.338
Cc1c(NC(=O)/C(C#N)=C/C=C/c2ccc([N+](=O)[O-])cc2)c(=O)n(-c2ccccc2)n1C,0.251,-0.141,-0.182,-1.02,-0.787,-1.19,0.0244 (inactive),-0.278,0.096,0.0981 (inactive),-0.559,-0.546 (inactive),0.11 (inactive),0.142 (inactive),-0.736 (inactive),-0.254 (inactive),-0.465 (inactive),-0.412 (inactive),0.664,-0.0581
CN1C2C=C(c3ccc(CO)cc3)C(C3C(=O)N(C(N)=O)C(=O)C32)C1C1CC1 (stereo not given),-0.497,0.0457,-0.157,0.341,-0.773,-0.391,-0.242 (inactive),-0.482,0.326,0.182 (inactive),-0.41,1.31 (inactive),-0.611 (inactive),0.437 (inactive),0.354 (inactive),0.718 (inactive),0.0605 (inactive),0.213 (inactive),-0.641,-0.0745
CCCCCCc1nc(Cc2cc(OC)c(OC)c(OC)c2)c(C)c2c1[Si](C(C)C)(C(C)C)OC2,0.106,0.986,-0.348,0.286,-3.41,4.95,0.835 (inactive),-0.651,0.0845,0.504 (inactive),-0.422,-0.944 (inactive),0.328 (inactive),-3.29 (inactive),0.055 (inactive),-0.599 (inactive),1.4 (inactive),0.707 (inactive),0.556,0.146
COc1ccc([Si](C)(C)[C@@H]2[C@@H](CC(=O)N3Cc4ccccc4C[C@H]3CO)O[C@]3(C(=O)N(Cc4ccc(I)cc4)c4ccccc43)[C@H]2C)cc1,-0.806,0.62,-0.435,-1.98,-0.588,0.81,0.124 (inactive),-0.531,0.122,-0.663 (inactive),0.454,-0.0671 (inactive),-1 (inactive),0.312 (inactive),0.662 (inactive),2.33 (inactive),0.101 (inactive),-0.092 (inactive),-0.336,0.262
COC(=O)c1ccc(OC)c(/C=C\CC(OC(=O)c2ccncc2)c2ccccc2)c1 (stereo not given),1.46,-0.347,1.04,-1.64,-1.5,0.615,0.202 (inactive),-0.177,0.148,0.271 (inactive),0.887,-2.06 (inactive),0.514 (inactive),-6.33 (inactive),0.792 (inactive),-2.69 (inactive),2.57 (inactive),1.49 (inactive),0.525,0.0774
O=C1O[C@@H](c2ccccc2)[C@@H](c2ccccc2)N2[C@@H](c3ccc(OCCO)cc3)[C@]3(C(=O)Nc4ccc(C#CC5=CCCCC5)cc43)[C@@H](C(=O)Nc3nc4ccccc4s3)[C@H]12,0.583,0.0884,0.803,-1.69,-2.18,-3.08,-0.395 (inactive),-1.12,-1.92,-1.27 (inactive),-0.533,1.46 (inactive),-1.21 (inactive),-4.05 (inactive),3.52 (inactive),2.53 (inactive),-0.304 (inactive),0.141 (inactive),-1,-0.339
COc1ccc([Si](C)(C)[C@@H]2[C@@H](CC(=O)N(CCO)Cc3ccccc3)O[C@]3(C(=O)N(Cc4cccc(I)c4)c4ccccc43)[C@H]2C)cc1,-1.09,1.05,-1.59,-2.55,-4.25,0.198,1.5 (inactive),-1.2,-1.68,-2.97 (inactive),-2.2,-0.142 (inactive),-3.25 (inactive),0.704 (inactive),1.51 (inactive),2.64 (inactive),-0.335 (inactive),-0.795 (inactive),-2.96,0.236
COc1ccc([Si](C)(C)[C@H]2[C@H](CC(=O)N(CCO)Cc3ccccc3)O[C@@]3(C(=O)N(c4ccccc4)c4ccccc43)[C@@H]2C)cc1,-3.41,-1.38,-4.61,-2.69,-4.38,-2.35,0.938 (inactive),-1.11,-2.27,-3.43 (inactive),-4.7,0.148 (inactive),-8.42 (active),0.531 (inactive),0.838 (inactive),0.29 (inactive),0.997 (inactive),-0.0322 (inactive),-6.25,0.226
CC[C@@H](O[Si](C#C[Si](C(C)C)(C(C)C)C(C)C)(C(C)C)C(C)C)c1cn(Cc2cccc(Cl)c2)nn1,-0.163,-1.25,0.0222,0.534,0.0929,0.0106,-0.00161 (inactive),0.0677,-1.25,0.359 (inactive),0.318,1.42 (inactive),0.0769 (inactive),0.625 (inactive),0.313 (inactive),1.33 (inactive),-0.0544 (inactive),0.309 (inactive),0.961,0.0583
CCCCN1CC=CC23O[C@@H]4/C=C\CCCOC(=O)C4[C@H]2C(=O)N(CCCCCCO)[C@@H]3C1=O (stereo not given in full),-0.0075,1.61,0.331,1.42,0.88,0.608,1.38 (inactive),0.16,-1.05,0.851 (inactive),0.646,-0.556 (inactive),1.21 (inactive),-1.97 (inactive),0.454 (inactive),-0.874 (inactive),0.564 (inactive),0.924 (inactive),0.983,-0.159
C=CC[C@@]1(C(=O)NCCCOC)N=C(c2ccc(OCCCO)cc2)O[C@@H]1c1ccccc1CN=[N+]=[N-],-0.287,0.532,0.569,-0.459,-0.885,2.5,0.738 (inactive),-0.728,0.0149,0.41 (inactive),0.891,-0.574 (inactive),0.961 (inactive),0.346 (inactive),-0.248 (inactive),-0.343 (inactive),0.914 (inactive),0.831 (inactive),0.803,0.289
[N-]=[N+]=NCc1ccccc1C[C@]1(C(=O)N2CCCCC2)COC(c2ccc(OCCCO)cc2)=N1,0.139,-0.288,-0.689,-3.54,-4.52,-0.792,0.607 (inactive),-1.22,-1.98,0.898 (inactive),0.894,-0.749 (inactive),-0.0967 (inactive),-0.0119 (inactive),0.0405 (inactive),2.36 (inactive),1.4 (inactive),0.815 (inactive),0.791,-0.0604
CCCCCN1CC=CC23O[C@@H]4/C=C\CCCOC(=O)C4[C@H]2C(=O)N(CCO)[C@@H]3C1=O (stereo not given in full),0.415,1.64,0.0134,1.59,0.218,-0.242,-0.428 (inactive),0.699,-0.307,-0.231 (inactive),-0.192,-1.2 (inactive),1.22 (inactive),-0.195 (inactive),0.938 (inactive),-0.843 (inactive),0.859 (inactive),0.188 (inactive),0.936,-0.0918
[N-]=[N+]=NCc1ccccc1[C@H]1OC(c2ccc(OCCCO)cc2)=N[C@@]1(CCS(=O)(=O)c1ccccc1)C(=O)O,0.0952,0.0313,0.35,0.263,-0.829,-1.24,-1.02 (inactive),-0.278,-0.479,0.355 (inactive),0.086,-1.04 (inactive),-0.389 (inactive),-1.14 (inactive),-0.0304 (inactive),-0.81 (inactive),-0.589 (inactive),-0.336 (inactive),0.0678,0.273
